Experimental data: PubChem BioAssay AID1159580 (chemical genetic matrix, 2015)
In all, about 5,500 compounds went through this assay and about 2,000 (36%) were called active. Roughly 18% stayed inconclusive and do not appear here. No stated cut-off is given here; in the data, active means normalized growth mostly below about 0.91 (no sharp cut-off); inconclusive means no clear call, values can overlap the other calls; inactive means mostly above about 0.92. The list shows a part of the results.

Experiment: chemical genetic growth profiling, strain panel (AID 1159580);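 further: tested at 20 µM; growth read once vehicle control cultures reached saturation at 30 °C; 1 = growth at the plate median or of vehicle wells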
Settings: growth OD
[1] = S. cerevisiae deletion strains, locus YHR030C, strain SLT2, stronger effect = lower value

Measured: normalized growth

O=C(O)c1ccccc1-c1c2cc(I)c(=O)c(I)c-2oc2c(I)c(O)c(I)cc12
inactive: [1] 0.991 | S. cerevisiae deletion strains, locus YHR079C, strain IRE1, stronger effect = lower value 1 | S. cerevisiae deletion strains, locus YJL095W, strain BCK1, stronger effect = lower value 0.992 | S. cerevisiae deletion strains, locus YJR066W, strain TOR1, stronger effect = lower value 0.903 | S. cerevisiae deletion strains, locus YLR113W, strain HOG1, stronger effect = lower value 0.942 | S. cerevisiae deletion strains, locus YNL183C, strain NPR1, stronger effect = lower value 0.93 | S. cerevisiae deletion strains, locus YOR231W, strain MKK1, stronger effect = lower value 1.02 | S. cerevisiae deletion strains, locus YPL256C, strain CLN2, stronger effect = lower value 1.01

COc1ccc(C(C)=O)cc1CSC(=NS(=O)(=O)c1ccccc1)Nc1cccc(F)c1
inactive: S. cerevisiae deletion strains, locus YAL013W, strain DEP1, stronger effect = lower value 1.01 | S. cerevisiae deletion strains, locus YBR229C, strain ROT2, stronger effect = lower value 0.993 | S. cerevisiae deletion strains, locus YDL101C, strain DUN1, stronger effect = lower value 0.988 | S. cerevisiae deletion strains, locus YDL134C, strain PPH21, stronger effect = lower value 0.994 | S. cerevisiae deletion strains, locus YDR150W, strain NUM1, stronger effect = lower value 0.913 | S. cerevisiae deletion strains, locus YEL061C, strain CIN8, stronger effect = lower value 0.974 | S. cerevisiae deletion strains, locus YGR078C, strain PAC10, stronger effect = lower value 1.02 | [1] 0.944 | S. cerevisiae deletion strains, locus YHR087W, strain rtc3, stronger effect = lower value 0.981 | S. cerevisiae deletion strains, locus YJR043C, strain POL32, stronger effect = lower value 1.01 | S. cerevisiae deletion strains, locus YJR075W, strain HOC1, stronger effect = lower value 0.981 | S. cerevisiae deletion strains, locus YKL190W, strain CNB1, stronger effect = lower value 0.984 | S. cerevisiae deletion strains, locus YLR039C, strain RIC1, stronger effect = lower value 0.876 | S. cerevisiae deletion strains, locus YLR058C, strain SHM2 (second series), stronger effect = lower value 1 | S. cerevisiae deletion strains, locus YLR085C, strain ARP6, stronger effect = lower value 0.921 | S. cerevisiae deletion strains, locus YLR262C, strain YPT6, stronger effect = lower value 0.915 | S. cerevisiae deletion strains, locus YML094W, strain GIM5, stronger effect = lower value 0.973 | S. cerevisiae deletion strains, locus YMR219W, strain ESC1, stronger effect = lower value 0.999 | S. cerevisiae deletion strains, locus YMR263W, strain SAP30, stronger effect = lower value 0.998 | S. cerevisiae deletion strains, locus YMR307W, strain GAS1, stronger effect = lower value 0.737 | S. cerevisiae deletion strains, locus YNL153C, strain GIM3, stronger effect = lower value 1.03 | S. cerevisiae deletion strains, locus YNL298W, strain CLA4 (second series), stronger effect = lower value 0.963 | S. cerevisiae deletion strains, locus YNL322C, strain KRE1, stronger effect = lower value 0.98 | S. cerevisiae deletion strains, locus YNR030W, strain Alg12, stronger effect = lower value 0.952 | S. cerevisiae deletion strains, locus YPL055C, strain LGE1, stronger effect = lower value 1.02 | S. cerevisiae deletion strains, locus YPL241C, strain CIN2, stronger effect = lower value 0.983 | S. cerevisiae deletion strains, locus YPR135W, strain CTF4, stronger effect = lower value 1.03 | S. cerevisiae strains, strain wild type, stronger effect = lower value 0.988
